# Measured values reported in PMC5540273 (PLoS ONE, 2017).
# Legend:
# Details in all cases: concentration: 1 μM,replicates: in singlicate; n = 1
# PLK2 = test system: PLK2
# PLK3 = test system: PLK3
# PLK4 = test system: PLK4
# PRKCD = test system: PRKCD
# PRKCE = test system: PRKCE
# PRKCH = test system: PRKCH
# PRKCI = test system: PRKCI
# PRKCQ = test system: PRKCQ
# PRKD1 = test system: PRKD1
# PRKD2 = test system: PRKD2
# PRKD3 = test system: PRKD3
# PRKG1 = test system: PRKG1
# PRKG2 = test system: PRKG2
# PRKR = test system: T1, PRKR
# T1 construct: gene EIF2AK2
# PRKX = test system: PRKX
# PRP4 = test system: PRP4
# PYK2 = test system: T2, PYK2
# T2 construct: gene PTK2B
# QSK = test system: QSK
# RAF1 = test system: RAF1
# RET = test system: RET
# 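Also: KINOMEscan kinase panel screen.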
SMILES,%Inh (PLK2) [%],%Inh (PLK3) [%],%Inh (PLK4) [%],%Inh (PRKCD) [%],%Inh (PRKCE) [%],%Inh (PRKCH) [%],%Inh (PRKCI) [%],%Inh (PRKCQ) [%],%Inh (PRKD1) [%],%Inh (PRKD2) [%],%Inh (PRKD3) [%],%Inh (PRKG1) [%],%Inh (PRKG2) [%],%Inh (PRKR) [%],%Inh (PRKX) [%],%Inh (PRP4) [%],%Inh (PYK2) [%],%Inh (QSK) [%],%Inh (RAF1) [%],%Inh (RET) [%]
CC(C)c1nc(-c2cccc(NS(=O)(=O)c3ccccc3)c2)c(-c2ccnc(Nc3ccc4c(c3)CN(C)CC4)n2)s1 [GSK1649598],0,0,99.8,0,0,0,45,11,93.9,99.9,100,0,0,29,5,8,48,49,87,95.4
Cn1cc(-c2cccc3c(N)c(C(N)=O)nnc23)cn1,13,17,26,24,10,36,24,53,0,15,21,39,11,0,3,1,9,3,0,12
NC(=O)Nc1sc(-c2ccc(F)cc2)cc1C(N)=O [GW789449],20,1,26,20,17,0,25,35,0,0,0,6,8,35,0,75,26,0,43,55
COc1cc2nccc(Nc3ccc(Oc4ccccc4)cc3)c2cc1OC.Cl [GI261656],0,0,15,0,0,1,0,0,0,0,6,0,0,0,0,48,0,3,11,23
Nc1nccc(-c2ccc3c(N)n[nH]c3c2)n1 [GSK1034945],0,0,0,0,0,11,3,21,0,0,4,0,68,0,68,27,8,0,17,9
CC(C)S(=O)(=O)N1CCN(Cc2ccc3c(c2)nc(NC(=O)c2ccsc2)n3C[C@H](O)c2ccccc2)CC1 [GW635815],0,0,5,11,15,13,18,12,0,0,0,23,18,0,16,10,38,3,6,44
Cc1ccc(Nc2ccnc(Nc3ccc4c(c3)CS(=O)(=O)C4)n2)cc1O.Cl [GW579362],0,4,99.7,0,19,0,32,46,29,55,87,0,0,47,0,84,83,9,42,100
CCNCC(Cc1ccccc1)NC(=O)c1cc(Br)c(-c2ccnc3[nH]ccc23)s1.Cl.Cl (centres unmarked) [GSK1383280],30,47,92.3,91.7,94.5,93.1,26,74,77,73,73,99,99,22,95.6,6,25,0,2,75
O=C(Nc1n[nH]c2cc(-c3ccco3)ccc12)C1CC1 [SB-737447],6,8,20,4,0,8,29,5,0,0,0,0,0,0,0,13,23,20,0,0
C[C@@H]1CNc2c(sc3ccc4nc(-c5ccc(O)cc5)ccc4c23)C(=O)N1,6,15,90.1,43,46,35,5,59,70,34,43,12,61,0,0,12,19,0,0,13
COc1cc(Nc2nccc(N3CCC(NC(=O)c4cccc(C#N)c4)C3)n2)cc(OC)c1OC (centres unmarked) [GSK1379751],0,0,36,0,7,0,0,0,0,0,0,0,0,0,0,54,0,0,26,14
N#Cc1cccc(C(=O)NC2CCN(c3ccnc(Nc4ccc(F)cc4)n3)C2)c1 (centres unmarked) [GSK1379708],0,0,0,0,0,0,23,0,0,0,0,1,0,0,14,29,3,0,2,18
Cl.Nc1n[nH]c2cc(-c3ccccn3)ccc12 [GSK2189892],0,0,0,0,0,13,8,7,0,10,0,0,0,0,13,24,0,0,6,2
CCn1c(-c2nonc2N)nc2cncc(CNC3CCNCC3)c21.Cl [SB-747651],0,0,0,77,66,89,10,43,0,0,50,74,86,0,55,20,0,1,97.5,5
CN1CCN(CCNc2nc3cc(Oc4ccc(NC(=O)Nc5cc(C(F)(F)F)ccc5F)cc4)ccc3[nH]2)CC1.Cl.Cl [GW768504],0,0,8,9,0,0,0,0,0,14,0,2,0,24,0,0,18,0,75,99.9
Cc1cccc2c(-c3ccncc3)c(-c3ccc(F)cc3)nn12.Cl [GW461487],0,0,0,3,10,0,23,0,2,36,0,9,8,0,3,7,22,15,11,18
CS(=O)(=O)c1cccc(CNc2nc(Nc3ccc4c(c3)[C@@H]3C[C@@H]4CNC3=O)ncc2C(F)(F)F)c1,0,0,98.7,0,5,0,8,14,22,28,22,0,0,0,0,10,66,0,0,100
Cc1ccc2c(-c3ccnc(Nc4ccc(C(F)(F)F)cc4)n3)cnn2n1 [GW819776],15,33,9,5,0,0,22,0,0,0,0,8,0,0,0,0,16,14,15,0
CC(=O)Nc1nc2cnc(Nc3cc(NC(=O)c4cccc(CC(C)(C)C#N)c4)ccc3C)nc2s1,0,3,18,13,0,14,5,11,0,0,0,0,17,0,35,6,9,0,99.5,99.7
